The campaign covered roughly 320,000 compounds. About 3,300 (1%) were called active.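 How the source made its calls: active means every valid replicate shows activation above 250% relative to neutral control wells; inactive means the rest, any valid replicate at or below 250%.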 This excerpt belongs to a sample that is enriched for actives.

This assay in a line: yeast Mot1-301 growth rescue at high temperature, primary screen, SUMOylation pathway inhibitor project, S. cerevisiae, ATP luminescence, 38.5C (AID 2716).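 Further: OY570 slx delta 5 strain wells were the positive control but not used for scaling.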 The conditions noted are these: S. cerevisiae Mot1-301 growth rescue, at 18.8 µM, hits give high values, percent above DMSO median, 100 means doubled.
In the case of `O=C(NCCCN1CCOCC1)c1cn(-c2ccccc2)nc1-c1ccc(F)cc1`, the growth rescue was -27.9% (inactive).

Turning to `O=C(CNC(c1ccccc1)c1ccccc1)Nc1ccc(F)cc1`, the growth rescue is 14.1% (inactive).

With `CCOc1ncccc1C(=O)Nc1ccc2c(c1)OCCO2`, the growth rescue was 6.77% (inactive).

Take `Cn1c(C(=O)NCCCN2CCN(c3cccc(Cl)c3)CC2)cc2c(=O)n(C)c3ccccc3c21`: the growth rescue is -12.4% (inactive).

Consider `CCN(CC)C(=O)CSC(Nc1cccc(F)c1)=C(C#N)C#N`, for which the growth rescue was 643% (active).

Consider `CCCc1cc(=O)oc2c(C)c(OCC(=O)N3CCC(C(=O)O)CC3)ccc12`, for which the growth rescue was 10.4% (inactive).

`CC(=O)c1ccc(NC(=O)c2ccc(-n3cncn3)c([N+](=O)[O-])c2)cc1`: the growth rescue was 62.2% (inactive).

Turning to `O=C(NCCc1ccco1)c1ccc(OCc2cn3ccccc3n2)cc1`, the growth rescue is -7.98% (inactive).

On to `Cc1ccc(S(=O)(=O)N(C)C)cc1NC(=O)COC(=O)C1COc2ccccc2O1` (stereo not drawn), for which the growth rescue was -1.18% (inactive).

As to `CC(CNc1ccc([N+](=O)[O-])c2cccnc12)Nc1c([N+](=O)[O-])cc(C(F)(F)F)cc1[N+](=O)[O-]` (stereo not drawn), the growth rescue is 469% (inactive).

As to `Cc1ccc(CNC(=O)C(=O)c2cn(CC(=O)N3CCOCC3)c3ccccc23)cc1`, the growth rescue is 279% (inactive).

`CN(C(=O)COC(=O)Cc1ccccc1[N+](=O)[O-])C1CCS(=O)(=O)C1` (stereo not drawn): the growth rescue is -6.84% (inactive).

For the compound `CC(C)CCNC(=O)c1cccnc1Sc1ccccc1`, the growth rescue is 2.14% (inactive).

Consider `COc1ccc(NC(=O)Cn2c(-c3ccc(OC)cc3)cn(-c3ccc(C)cc3)c2=O)cc1`, for which the growth rescue is 259% (inactive).

For the compound `COc1ccc(/C=N/NC(=O)Cn2cc(C(F)(F)F)ccc2=O)cc1`, the growth rescue is 0.303% (inactive).

`CC1CCCCN1CCCNc1ccc(C(CC(N)=O)NC(=O)c2ccccc2)cc1[N+](=O)[O-]` (stereo not drawn): the growth rescue is -18.3% (inactive).

`Cc1ccc(C(c2sc3nc(C)nn3c2O)N2CCN(c3ccccc3)CC2)cc1` (stereo not drawn): the growth rescue was 6.75% (inactive).

Turning to `O=S(=O)(NCC1OCCc2ccccc21)c1ccccc1` (stereo not drawn), the growth rescue was -12.3% (inactive).

On to `CCOC(=O)CCc1c(C)c(C#N)c2[nH]c3ccccc3n2c1=O`, for which the growth rescue is -0.685% (inactive).

As to `Cc1ccc(F)c(NC(=O)CCc2ccccc2)c1`, the growth rescue was -0.553% (inactive).

Consider `COc1ccc(OC)c(NC(=O)CSc2nc(-c3ccccc3)cc(=O)[nH]2)c1`, for which the growth rescue is 371% (inactive).

For the compound `CC(C)c1cc(C(=O)N/N=C/C(Br)=C/c2ccccc2)n[nH]1`, the growth rescue is 457% (active).

Turning to `C/C(CC(C)C)=N\Oc1nc(C)cc(C)n1`, the growth rescue is -10.5% (inactive).

For the compound `COc1ccc(CCNC(=O)CC2SC(=Nc3cc(C)cc(C)c3)NC2=O)cc1OC` (stereo not drawn), the growth rescue is 308% (inactive).

With `Cc1ccc(S(=O)(=O)NC(=O)N2CCCN(Cc3ccc(F)cc3)CC2)cc1`, the growth rescue was 290% (inactive).

Turning to `Cc1sc2nc(CSCC(=O)NC3CCCCC3)[nH]c(=O)c2c1C`, the growth rescue is 345% (active).

In the case of `CC(CN1CCCCC1)c1ccccc1` (stereo not drawn), the growth rescue was 7.87% (inactive).

Turning to `O=C(CCNC(=O)c1ccc(Cl)cc1)NC1CCCc2ccccc21` (stereo not drawn), the growth rescue is 118% (inactive).

For the compound `O=C1CCCC2=C1C(c1cccs1)n1nc(SCc3ccccc3)nc1N2` (stereo not drawn), the growth rescue is 10.5% (inactive).

For the compound `CCOC(=O)COc1ccc([N+](=O)[O-])cc1`, the growth rescue was 319% (inactive).

`CC(C)Cc1nc(N2CCOCC2)c(C#N)c2c1CCC2`: the growth rescue is 469% (active).

Take `Cc1ccc2c(c1)N(CC(=O)N1CCCC(C)C1)C(=O)CO2` (stereo not drawn): the growth rescue is 1.32% (inactive).

For the compound `CC1=NC2(CCCc3c2no[n+]3[O-])N(O)C1(C)C` (stereo not drawn), the growth rescue was 465% (active).

For the compound `Cc1ccccc1NC(=O)C(C)OC(=O)CCC(=O)N(CC(C)C)c1c(N)n(CC(C)C)c(=O)[nH]c1=O` (stereo not drawn), the growth rescue is -16.2% (inactive).

Take `CN(CCc1ccccc1)c1ccc([N+](=O)[O-])cn1`: the growth rescue is 9.85% (inactive).

Consider `COc1ccc(C(=O)OCC(=O)c2ccc(C)c(S(=O)(=O)N3CCOCC3)c2)cc1OC`, for which the growth rescue is 625% (active).

On to `COc1ccccc1-c1c(C#N)c(N)nc2c1CCC2`, for which the growth rescue was -0.44% (inactive).

In the case of `Cc1ccc(-c2cn3cc([N+](=O)[O-])ccc3n2)cc1`, the growth rescue is 25% (inactive).

Take `Cc1ccccc1-c1nc(CS(=O)(=O)CC(=O)N2CCc3ccccc3C2)c(C)o1`: the growth rescue was -11.2% (inactive).

`COc1cc(OC)cc(C(=O)NCC(=O)OCC(=O)NC(C)CCc2ccccc2)c1` (stereo not drawn): the growth rescue was -11.2% (inactive).

As to `CCc1nn(-c2cc(Oc3cccc4ccccc34)nc(-c3ccccc3)n2)c(N)c1C#N`, the growth rescue was 20.3% (inactive).

Take `CC1CCN(Cc2nc3c(c(=O)n(C)c(=O)n3C)n2CCc2ccccc2)CC1`: the growth rescue was 768% (active).

As for `CC1CCN(S(=O)(=O)c2ccc3[nH]c(=O)ccc3c2)CC1`, the growth rescue is 14.3% (inactive).

As for `CCOC(=O)[C@@H]1[C@H]2COc3ccc(Br)cc3[C@H]2N2C(=O)N(c3ccc(C)cc3)C(=O)[C@@]12C`, the growth rescue was 5.35% (inactive).

On to `CC(C)(C)Oc1ccccc1Nc1nc(NCCO)nc(N2CCCC2)n1`, for which the growth rescue was 8.32% (inactive).

For the compound `COc1ccccc1N1CCN(/N=C/c2ccc(O)cc2O)CC1`, the growth rescue was 115% (inactive).

`O=C(NCCc1nnc2ccc(SCC(=O)N3CCOCC3)nn12)c1ccccc1`: the growth rescue was -18.2% (inactive).

In the case of `CNC(=O)c1cccc2nc3ccccc3nc12`, the growth rescue is 16% (inactive).

On to `Cc1c(Br)cc(C(=O)N2CCCCCC2)c(C)c1C`, for which the growth rescue was 15.2% (inactive).

In the case of `O=C(O)c1cnn2c(C(F)(F)F)cc(-c3ccccc3)nc12`, the growth rescue was 310% (active).

As for `CN(C)C(=O)c1coc2nc3ccccc3nc12`, the growth rescue is 924% (active).

Turning to `COc1cccc(CN(C)CC2CCCN(CCc3ccc(Cl)cc3)C2)c1OC` (stereo not drawn), the growth rescue is 535% (active).

Turning to `COc1ccc(N(CCC(=O)NCCc2ccccc2)S(=O)(=O)c2ccc(C)cc2C)cc1`, the growth rescue is -11.2% (inactive).

Turning to `COc1cccc(/C=N\Nc2nncc(-c3ccccc3)n2)c1`, the growth rescue was -1.53% (inactive).

Regarding `O=c1c2c(-c3ccccc3)ccnc2[nH]n1-c1ccccc1`, the growth rescue is -10.9% (inactive).

Turning to `CC1(C)S[C@@H]2[C@H](NC(=O)COc3ccccc3)C(=O)N2C1C(=O)OCc1ccccc1` (stereo partly drawn), the growth rescue is 343% (active).

As for `CCCCN(C(=O)c1nn(C)c(=O)c2ccccc12)c1c(N)n(CCC)c(=O)[nH]c1=O`, the growth rescue is -14.8% (inactive).

With `NC(=O)C1CCN(C(=O)COc2ccc3c4c(c(=O)oc3c2)CCC4)CC1`, the growth rescue was 296% (active).

Take `N/C(=N\OC(=O)Nc1ccccc1)c1ccno1`: the growth rescue was 4.96% (inactive).

`COc1ccc2c(CC(=O)NNC(=O)c3ccccc3F)coc2c1`: the growth rescue was 9.24% (inactive).

For the compound `COc1ccc(C(C)=O)cc1CN1C(=O)NC2(CCCCC2C)C1=O` (stereo not drawn), the growth rescue is 115% (inactive).

`O=C(COc1ccc2c3c(c(=O)oc2c1)CCC3)NC1CCCCC1`: the growth rescue was 5.16% (inactive).

Regarding `O=C(NN1C(=O)C2C3C=CC(C3)C2C1=O)c1ccco1` (stereo not drawn), the growth rescue was -6.66% (inactive).

Regarding `O=C1C2N=NN(CC(=O)N3N=C(c4cccc5ccccc45)CC3c3ccccc3)C2C(=O)N1c1ccccc1` (stereo not drawn), the growth rescue is -6.23% (inactive).

As to `CCCCOC(=O)c1ccc(N2C(=O)CC(N3CCN(C/C=C/c4ccccc4)CC3)C2=O)cc1` (stereo not drawn), the growth rescue is -18% (inactive).

Turning to `C=C(Cl)COC(=O)C1C2C=CC(C2)C1C(=O)O` (stereo not drawn), the growth rescue is 885% (active).

For the compound `O=C(/C=C/c1ccco1)NC(=S)N1CCCCC1`, the growth rescue is -4.55% (inactive).

Consider `O=C(CSCc1cccs1)N1CCCC1`, for which the growth rescue is -5.87% (inactive).

Turning to `COc1c(C)cc(C(=O)C2CCCN(S(=O)(=O)c3c(C)noc3C)C2)cc1C` (stereo not drawn), the growth rescue was -5.92% (inactive).

Turning to `CSc1nc2ccc(NC(=O)c3c(F)cccc3F)cc2s1`, the growth rescue is 423% (active).

With `Cc1cccc2c1N(CCOc1ccccc1)C(=O)C2=O`, the growth rescue was -12.8% (inactive).

For the compound `Cn1cncc1C#Cc1c(-c2ccsc2)sc2ccccc12`, the growth rescue is 17.7% (inactive).

As for `COc1cccc(CN(C)CC(=O)NCc2ccccc2Cl)c1OC`, the growth rescue is 10.7% (inactive).

As for `COc1ccc(S(=O)(=O)N2CCOC2CNC(=O)C(=O)NCc2ccncc2)cc1C` (stereo not drawn), the growth rescue is 392% (active).

`COc1cccc(NC(=O)c2nn(C34CC5CC(CC(C5)C3)C4)cc2[N+](=O)[O-])c1`: the growth rescue was 384% (active).

On to `COC(=O)c1ccc(C(NC(=O)OCc2ccccc2)/C(F)=C/[C@@H](C)C(=O)O)cc1` (stereo partly drawn), for which the growth rescue was -2.48% (inactive).

As for `N#CCc1ccc(OC(=O)c2cccnc2)cc1`, the growth rescue is 9.1% (inactive).

As for `CCCCCCC(=O)N(O)C1CC(=O)N(c2ccccc2)C1=O` (stereo not drawn), the growth rescue is 321% (active).

Regarding `Cc1cc(=O)oc2c1c(C)nn2-c1ccc(Cl)cc1`, the growth rescue was -9.75% (inactive).

As to `Cc1cccc(NC(=S)N(CCN(C)C)C(C)c2ccco2)c1` (stereo not drawn), the growth rescue was 58.7% (inactive).

For `CCOc1ccc(CCNC(=O)COC(=O)CCS(=O)(=O)c2ccc(C)cc2)cc1OCC`, the growth rescue was -6.14% (inactive).

Regarding `O=C(NC1CCCCC1)c1ccc2c(=O)n(CC3CCCO3)c(=O)[nH]c2c1` (stereo not drawn), the growth rescue was 2310% (active).

As to `O=C(CN1C(=O)/C(=C\c2ccc(C(F)(F)F)cc2)Sc2ccccc21)NCc1ccco1`, the growth rescue was 963% (active).

Consider `COc1ccnc2c1c(=O)n(Cc1cccc(F)c1)c(=O)n2C`, for which the growth rescue is 95.4% (inactive).

`Cn1cc([N+](=O)[O-])c(C(=O)Nc2ccc3c(c2)OCCO3)n1`: the growth rescue is -2.5% (inactive).

In the case of `CC(C)C(NC(=O)c1ccc(Cl)cc1)C(=O)O` (stereo not drawn), the growth rescue is 5.56% (inactive).

As to `O=C1CCC(=O)N1CCOP1(=O)COc2ccccc2OC1`, the growth rescue is 402% (active).

For the compound `COC(=O)c1ccc(OC(=O)c2nn(C)cc2Cl)c(OC)c1`, the growth rescue was -16.8% (inactive).

As to `O=C(CSc1nc2[nH]c(=O)[nH]c(=O)c2s1)Nc1cccc(F)c1`, the growth rescue was -17.9% (inactive).

For the compound `C[C@H](CO)N1C[C@H](C)[C@@H](CN(C)C(=O)NC2CCCCC2)Oc2ccc(NC(=O)c3ccncc3)cc2C1=O`, the growth rescue was -1.03% (inactive).

For `CC1CCCN(Cc2nc3c(c(=O)n(C)c(=O)n3C)n2CC(=O)c2ccccc2)C1` (stereo not drawn), the growth rescue was -2.98% (inactive).

As to `Cc1ccc(-n2c(SCC(=O)NCCC3=CCCCC3)nc3n[nH]c(C)c3c2=N)cc1Cl`, the growth rescue was 4.94% (inactive).

On to `CCCC1(C(=O)OCC)NC(c2ccc(N(C)C)cc2)C2C(=O)N(c3ccc4c(c3)OCCO4)C(=O)C21` (stereo not drawn), for which the growth rescue was -0.477% (inactive).

Source of the values: PubChem BioAssay AID2716 (Broad Institute, 2010).
